PLK1 PBD inh = inhibitors of human PLK1 polo-box domain binding; P53350; Plk1 PBD binding of FITC phosphopeptide, fluorescence polarization; actives 2.8% (n = 360,000); Potency, µM, most hits filed as inhibitors; also: series mostly up to about 57 µM; nearly all actives have a fitted effect of over 65% in size
12-LOX inh = inhibitors of human 12S-lipoxygenase ALOX12; Potency, µM (doses to about 108 µM), usual class: inhibitors; actives 1.1% (n = 580,000); P18054; purified 12hLO, xylenol orange hydroperoxide absorbance
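Purified human 12hLO at 150 nM in 25 mM Hepes, 0.01% Triton X-100, pH 7.0, preincubated 15 min at room temperature with compound. Reaction started with 40 uM arachidonic acid, 30 min at room temperature. Hydroperoxide measured by Fe-xylenol orange, 573/405 nm absorbance ratio.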
HP1b chromo inh = inhibitors of HP1-beta chromodomain binding to methylated histone tails | P83916 | AlphaScreen HP1-beta / biotin-H3K9me3 peptide binding | Potency, µM (doses to about 114 µM), hits mostly inhibitors | actives 0.56% (n = 390,000) | AID 540317; also: nearly all actives have a fitted effect of over 70% in size
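Compound inhibition of the preformed complex between 50 nM HP1-beta and 50 nM biotinylated H3K9me3 peptide was read by AlphaScreen. Buffer was PBS pH 7.4 with 0.01% Tween-20. Incubations ran 30 min at room temperature, with 10 ug/mL donor/acceptor beads.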
G9a block = G9a (human) methyltransferase inhibition. Q96KQ7. G9a H3K9 monomethylation, AlphaScreen, 2 h. Potency, µM (series often up to 102 µM), most hits filed as inhibitors. actives 8.8% (n = 350,000). AID 504332; also: nearly all actives have a fitted effect of over 75% in size
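G9a (20 nM) was preincubated 15 min with compound, then reacted 2 h at room temperature with 500 nM biotin-H3K9 peptide and 20 µM SAM. Monomethyl-H3K9 detected by AlphaScreen using anti-H3K9me1 antibody.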
JMJD2A Tudor inh = blocks the human JMJD2A Tudor domain | AlphaScreen JMJD2A-Tudor / H3K4me3 peptide binding | Potency, µM (series often up to 114 µM), usual class: inhibitors | AID 504339 | actives 4.4% (n = 390,000) | O75164; also: nearly all actives have a fitted effect of over 50% in size
BAZ2B block = blocks human BAZ2B; Q9UIF8; AlphaScreen BAZ2B-H3K14Ac peptide displacement; Potency, µM (top dose mostly 114 µM), actives largely listed as inhibitors; actives 4.4% (n = 360,000); also: nearly all actives have a fitted effect of over 60% in size
Target sequence (Q9UIF8 whole entry, looked up): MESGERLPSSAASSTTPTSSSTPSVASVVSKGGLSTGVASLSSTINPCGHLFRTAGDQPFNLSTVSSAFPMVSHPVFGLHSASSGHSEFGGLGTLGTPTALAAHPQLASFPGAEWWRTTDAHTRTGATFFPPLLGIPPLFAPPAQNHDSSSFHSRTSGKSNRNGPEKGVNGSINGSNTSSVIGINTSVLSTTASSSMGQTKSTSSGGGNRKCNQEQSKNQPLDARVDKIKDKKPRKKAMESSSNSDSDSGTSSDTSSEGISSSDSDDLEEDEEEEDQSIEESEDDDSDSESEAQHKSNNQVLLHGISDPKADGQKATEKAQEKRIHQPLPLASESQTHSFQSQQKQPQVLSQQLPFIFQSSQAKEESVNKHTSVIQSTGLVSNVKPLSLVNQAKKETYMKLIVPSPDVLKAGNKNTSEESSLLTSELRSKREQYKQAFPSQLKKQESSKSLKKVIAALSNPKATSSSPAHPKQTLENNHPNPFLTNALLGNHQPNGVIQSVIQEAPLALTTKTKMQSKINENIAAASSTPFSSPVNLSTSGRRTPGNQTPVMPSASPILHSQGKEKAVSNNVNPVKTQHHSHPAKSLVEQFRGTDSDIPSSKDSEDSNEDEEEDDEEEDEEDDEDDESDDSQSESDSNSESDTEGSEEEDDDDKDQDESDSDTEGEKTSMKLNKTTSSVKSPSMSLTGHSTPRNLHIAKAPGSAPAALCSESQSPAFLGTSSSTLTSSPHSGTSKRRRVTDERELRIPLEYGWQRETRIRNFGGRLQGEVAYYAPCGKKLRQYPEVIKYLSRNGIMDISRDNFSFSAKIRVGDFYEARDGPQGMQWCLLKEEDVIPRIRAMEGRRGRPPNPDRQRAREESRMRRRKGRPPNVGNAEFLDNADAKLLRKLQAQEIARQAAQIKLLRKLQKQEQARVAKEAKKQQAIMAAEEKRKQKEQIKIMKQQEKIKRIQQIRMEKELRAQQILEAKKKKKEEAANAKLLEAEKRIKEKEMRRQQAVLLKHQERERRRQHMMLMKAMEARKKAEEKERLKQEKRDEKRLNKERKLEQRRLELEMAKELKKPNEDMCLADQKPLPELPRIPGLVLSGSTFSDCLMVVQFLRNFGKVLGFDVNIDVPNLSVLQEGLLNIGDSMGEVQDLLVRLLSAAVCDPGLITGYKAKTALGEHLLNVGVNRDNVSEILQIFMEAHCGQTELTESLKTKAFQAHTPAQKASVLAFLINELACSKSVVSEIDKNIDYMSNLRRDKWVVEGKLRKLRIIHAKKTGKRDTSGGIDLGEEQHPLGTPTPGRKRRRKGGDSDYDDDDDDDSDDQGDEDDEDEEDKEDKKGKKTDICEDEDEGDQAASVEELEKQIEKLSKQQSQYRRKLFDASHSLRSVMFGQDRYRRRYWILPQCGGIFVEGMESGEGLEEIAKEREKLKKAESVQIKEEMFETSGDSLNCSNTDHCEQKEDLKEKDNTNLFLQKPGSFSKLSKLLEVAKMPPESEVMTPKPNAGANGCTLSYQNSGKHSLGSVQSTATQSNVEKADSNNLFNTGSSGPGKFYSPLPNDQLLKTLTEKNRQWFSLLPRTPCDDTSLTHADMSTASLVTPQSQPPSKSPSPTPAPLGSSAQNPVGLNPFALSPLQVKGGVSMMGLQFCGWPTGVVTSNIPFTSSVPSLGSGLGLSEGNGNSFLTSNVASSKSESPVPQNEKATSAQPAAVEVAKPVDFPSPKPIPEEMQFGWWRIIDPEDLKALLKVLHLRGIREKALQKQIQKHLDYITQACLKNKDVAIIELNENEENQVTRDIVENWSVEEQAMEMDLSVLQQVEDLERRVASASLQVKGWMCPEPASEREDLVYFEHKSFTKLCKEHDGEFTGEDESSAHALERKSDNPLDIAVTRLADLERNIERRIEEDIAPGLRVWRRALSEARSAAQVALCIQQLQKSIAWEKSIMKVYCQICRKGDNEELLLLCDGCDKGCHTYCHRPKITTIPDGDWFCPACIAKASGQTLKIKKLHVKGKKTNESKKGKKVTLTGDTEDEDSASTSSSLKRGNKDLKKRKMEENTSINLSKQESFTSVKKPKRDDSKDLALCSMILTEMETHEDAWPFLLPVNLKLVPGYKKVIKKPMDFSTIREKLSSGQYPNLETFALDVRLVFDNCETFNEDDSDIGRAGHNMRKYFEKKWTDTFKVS
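AlphaScreen displacement: compounds (up to 110uM) incubated 30 min at room temperature with a preformed 50 nM BAZ2B/50 nM biotinylated H3K14Ac peptide complex in PBS pH 7.4 with Tween-20. Donor and acceptor beads at 10 ug/mL final added, 20 min light-protected before reading.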
A number is an active result; [ ] = dose if it differs, or a comment. An excerpt weighted towards active compounds, which were near 9% of everything screened. Calls follow the shape of the dose curve; as a rule, active = well fitted curve in the direction sought with a large enough effect; inconclusive = small, poorly fitted or top-dose-only effect, or another doubt; inactive = no such curve, though single readings can be large; an effect the other way counts as inactive or inconclusive.

CCN(CC)c1ccc(NC(=O)COc2ccc(N(C)S(=O)(=O)c3cccs3)cc2)cc1 was read as PLK1 PBD inh inactive, 12-LOX inh inactive, HP1b chromo inh inactive, G9a block 7.94µM, JMJD2A Tudor inh inconclusive and BAZ2B block 10µM.
For CCCCCC1CCC(c2n[nH]c(=S)n2C)CC1 (configuration not stated) the results were PLK1 PBD inh inactive, 12-LOX inh inconclusive, HP1b chromo inh inactive, G9a block inconclusive, JMJD2A Tudor inh inactive and BAZ2B block inconclusive.
COc1cc(CN2CCCC(C)C2)ccc1OCc1ccccc1 (configuration not stated) was read as PLK1 PBD inh inactive, 12-LOX inh inactive, HP1b chromo inh inactive, JMJD2A Tudor inh inactive and BAZ2B block inactive.
Screening COc1ccc(CCNCc2csc3nc4ccccc4n23)cc1OC returned PLK1 PBD inh inactive, 12-LOX inh inconclusive, HP1b chromo inh inactive, G9a block 50µM, JMJD2A Tudor inh 89µM and BAZ2B block inconclusive.
For N#CCCn1nnc2ccccc21 the results were PLK1 PBD inh inactive, 12-LOX inh inactive, HP1b chromo inh inactive, G9a block inactive, JMJD2A Tudor inh inactive and BAZ2B block inactive.
COc1ccc(C2CC(=O)Nc3c2ncn3-c2cccc(C(F)(F)F)c2)cc1OC (configuration not stated) was read as 12-LOX inh 28µM.
`Cc1cc(C)nc(SCCc2ccncc2)n1` gave PLK1 PBD inh inconclusive, 12-LOX inh inactive, HP1b chromo inh inactive, G9a block 4µM, JMJD2A Tudor inh 4.5µM and BAZ2B block inactive.
`COCCNC(=S)Nc1ccc(N2CCOCC2)c(S(=O)(=O)Nc2ccc(Cl)cc2)c1` gave PLK1 PBD inh 2.4µM and 12-LOX inh 5µM.
`Cc1cc(NC(=O)c2oc3c(c2C)-c2[nH]ncc2CC3)ccc1Br` gave 12-LOX inh inconclusive, HP1b chromo inh inactive, G9a block inconclusive, JMJD2A Tudor inh inactive and BAZ2B block inactive.
Screening Cc1cc(-c2cccnc2)c(C#N)c(SCc2cccc(F)c2)n1 returned PLK1 PBD inh inactive, 12-LOX inh inactive, HP1b chromo inh inactive, G9a block 40µM, JMJD2A Tudor inh inactive and BAZ2B block inactive.
COc1ccccc1NC(=S)N1CCn2cccc2C1c1cccnc1 (configuration not stated) was read as PLK1 PBD inh inactive, 12-LOX inh inactive, HP1b chromo inh inactive, G9a block 56µM, JMJD2A Tudor inh inactive and BAZ2B block inactive.
CSCSC1=C(C#N)C(c2ccccc2Cl)C(C(C)=O)=C(C)N1 (configuration not stated) was read as PLK1 PBD inh inactive, 12-LOX inh inconclusive, HP1b chromo inh inactive, G9a block 4µM, JMJD2A Tudor inh inactive and BAZ2B block inactive.
O=C(c1ccccc1)c1nn(-c2ccccc2)c2nnc(Cc3ccccc3)c(=O)n12 was read as PLK1 PBD inh inactive, 12-LOX inh inactive, HP1b chromo inh inactive, G9a block 10µM, JMJD2A Tudor inh inconclusive and BAZ2B block inactive.
Screening COc1ccc(/C=N/n2cnc3c([nH]c4ccccc43)c2=O)cc1COc1ccccn1 returned G9a block inactive and BAZ2B block 56µM.
COc1ccc(CN2CCNC(=O)C2CC(=O)NCc2cnn(C)c2)cc1OC (configuration not stated) was read as PLK1 PBD inh inactive, 12-LOX inh inactive, HP1b chromo inh inactive, G9a block 50µM, JMJD2A Tudor inh inactive and BAZ2B block inactive.
CCOc1cccc(/C=C2\NC(=S)N(c3ccccc3)C2=O)c1O was read as PLK1 PBD inh inactive, 12-LOX inh inconclusive, HP1b chromo inh inactive, G9a block inconclusive, JMJD2A Tudor inh inactive and BAZ2B block inactive.
COC(=O)c1cnn(-c2cc(Oc3ccccc3)ncn2)c1N was read as PLK1 PBD inh inactive, 12-LOX inh inactive, HP1b chromo inh inactive, G9a block inactive, JMJD2A Tudor inh inactive and BAZ2B block inactive.
For O=[N+]([O-])c1ccc(-n2nnnc2-c2ccccc2)c([N+](=O)[O-])c1 the results were PLK1 PBD inh inactive, 12-LOX inh inactive, HP1b chromo inh inactive, G9a block inactive, JMJD2A Tudor inh inconclusive and BAZ2B block inactive.
Screening CCc1nc(N(CC)CC)c2oc3ccccc3c2n1 returned PLK1 PBD inh inactive, 12-LOX inh inconclusive, HP1b chromo inh inactive, G9a block inactive and JMJD2A Tudor inh inactive.
For CCOc1ccc(Cl)cc1S(=O)(=O)NCc1ccccn1 the results were PLK1 PBD inh inactive, 12-LOX inh inactive, HP1b chromo inh inactive, G9a block inactive, JMJD2A Tudor inh inactive[11.4 µM] and BAZ2B block inactive.
COc1ccccc1NS(=O)(=O)c1ccc2nc(CCl)[nH]c2c1 was read as PLK1 PBD inh inactive, 12-LOX inh inactive, HP1b chromo inh inactive, G9a block 20µM, JMJD2A Tudor inh inactive and BAZ2B block inactive.
`CN(C)/C=C1\NC(=S)N(c2ccccc2)C1=O` gave PLK1 PBD inh inactive, 12-LOX inh inconclusive, HP1b chromo inh inactive, G9a block 7.9µM, JMJD2A Tudor inh 35µM and BAZ2B block inactive.
For O=C(Cn1nc(Cc2cccnc2)c2ccccc2c1=O)N1CCN(c2ccccn2)CC1 the results were PLK1 PBD inh inactive, 12-LOX inh inactive, HP1b chromo inh inactive, G9a block inactive, JMJD2A Tudor inh inactive and BAZ2B block inactive.
For COc1ccc(OC)c(NC(=O)[C@H](Cc2ccccc2)N2Cc3ccccc3C2=O)c1 the results were 12-LOX inh inconclusive, HP1b chromo inh inactive, G9a block inconclusive, JMJD2A Tudor inh inactive and BAZ2B block inconclusive.
For COc1cc(C(=O)Nc2nnc(CC(C)(C)C)s2)cc(OC)c1OC the results were 12-LOX inh inactive, HP1b chromo inh inactive, G9a block inconclusive, JMJD2A Tudor inh inactive and BAZ2B block inactive.
`CC1(COc2ccccc2)COc2ccc(C(=O)NCCc3ccccn3)cc2N1` (configuration not stated) gave 12-LOX inh 18µM.
Screening CCCCc1cc(C[C@@H]2C[C@H](NC(C)=O)C2(C)C)no1 returned 12-LOX inh inactive.
`O=C1NC[C@H](CCCCN2C[C@H](Cc3ccccc3)N(CCc3ccc(O)cc3)C(=O)C2=O)N(CCc2ccc(O)cc2)C1=O` gave PLK1 PBD inh inactive and 12-LOX inh inactive.
For CCC(CC)C(=O)N1CCCC(c2nc(-c3cccs3)no2)C1 (configuration not stated) the results were PLK1 PBD inh inconclusive, 12-LOX inh inactive, HP1b chromo inh inactive, G9a block inactive[12.7 µM], JMJD2A Tudor inh inconclusive and BAZ2B block inactive.

Screening results deposited in PubChem by National Center for Advancing Translational Sciences (NCATS).
